Test results as given in PubChem BioAssay AID1345083 (National Center for Advancing Translational Sciences (NCATS), 2018).
The campaign covered roughly 94,000 compounds. About 6,200 (6.6%) were called active. Not shown: some 31% with an inconclusive outcome. What follows is part of a selection rich in actives, with near analogues and random picks from the rest. Unmarked numbers belong to inactive results. The call rests on the fitted dose curve; in most records, active means well fitted inhibition curve with a large enough effect; inconclusive means small, poorly fitted or top-dose-only effect; inactive means flat fitted curve, though single readings scatter.

Assay: Cytotoxic Profiling in HEK 293 Cell Line of Diverse Libraries Using Quantitative High-Throughput Screening; further: nearly all actives have a fitted effect of over 60% in size
Conditions: HEK 293 viability, ATP luminescence (CellTiter-Glo), 48-72 h; series mostly up to 115 µM; activity change, negative = cytotoxicity: at the top concentration
Excerpt: Cell-based phenotypic screening is a commonly used approach to discover biological pathways, novel drug targets, chemical probes and high-quality hit-to-lead molecules. Many hits identified from high-throughput screening campaign are ruled out through a series of follow-up potency, selectivity/specificity, and cytotoxicity assays. Prioritization of molecules with little or no cytotoxicity for a more in-depth downstream evaluation influence the future direction of projects, so cytotoxicity profiling of the screening libraries at early stage is essential for increasing the likelihood of candidate success. In this study, we analyzed results from a cell-based cytotoxicity screening campaign, comprising nearly 10,000 compounds in NCATS annotated libraries, and over 100,000 compounds in a diversity library, evaluated in four normal cell lines (HEK 293, NIH 3T3, CRL-7250 and HaCat) and a cancer cell line (KB 3-1, a HeLa subline) with overall screening outcomes, hit rates, pan-activity and selectivity. For the annotated library, we also examined the primary targets and mechanistic pathways regularly associated with cell death. To our knowledge, this is the first study to use high-throughput screening to profile large libraries for cytotoxicity assessment in both normal and cancer cell lines. In summary, the results generated here constitutes a valuable resource for the scientific community and provides insight on identifying cytotoxic compounds with particular mechanisms of action, and prioritizing compounds with suitable cytotoxicity profile for further evaluation.
HEK 293 cells were seeded into white 1536-well plates using a Multidrop Combi peristaltic dispenser (ThermoFisher, Waltham, MA) at a density of 250 cells/well in 5 uL of medium respectively. A pintool (Kalypsys) was used to transfer 23 nL of compound solution to the 1536-well assay plates. After 48 or 72 hr incubation at 37 degree Celsius, 5% CO2 and 95% humidity, 2.5 uL of CellTiter-Glo (Promega) was dispensed into each well using a dispenser (Aspect Automation, St. Paul, MN) with solenoid valves (Lee Valves, Westbrook CT). Plates were left at room temperature for 10 min before imaging the ATP-coupled luminescence using a ViewLux microplate imager (PerkinElmer, Waltham, MA).
On the % scale 0 is the no-effect control and ±100 the full control effect; potency means the concentration at half of the fitted maximal effect.

Structure (SMILES)	Potency	activity change, negative = cytotoxicity	outcome
O=C1CCN(S(=O)(=O)c2cccc(F)c2)CCCC(C(=O)NCc2ccccc2)CCN1 (centres undefined)	–	-20.4%	–
CN(C)C(C(=O)N1CCC(N2CCSCC2)CC1)c1cccc(F)c1 (centres undefined)	–	2.08%	–
Cc1c(-c2ccc(F)cc2)[nH]c2ccc(CNC(=O)c3ccc(CO)o3)cc12	31.6 µM (active)	–	–
O=C(CCC1CCCC1)N1CCC2(CC1)CC(O)CCO2 (centres undefined)	–	2.16%	–
Cc1ccc(CN[C@@H]2CO[C@H](CNC(=O)N3CCOCC3)[C@H]2O)cc1	–	–	inactive [at 172 µM]
CN1CCN(c2nc3c(c(=O)[nH]2)CCN(Cc2cccc4[nH]ccc24)CC3)CC1	–	-15.9%	–
CC(=O)N1CCN(C(=O)C2(Cn3cccn3)CC2)CC(O)C1 (centres undefined)	–	-1.42%	–
COc1cncc(-c2cccc(COc3ccc4c(cnn4CC[S+](C)(=O)[O-])c3)c2)c1	56.2 µM (active)	–	–
CCNC(=O)C1(CCO)CCN(c2ncccn2)C1 (centres undefined)	–	-4.15%	–
CC(=O)N1Cc2ccccc2CC2(CCN(Cc3cccnc3)CC2)C1	–	-5.64%	–
O=C(CCn1ccn2nc3c(c2c1=O)CCCC3)Nc1ccc(Cl)c(C(F)(F)F)c1	44.7 µM (active)	–	–
COc1ccc(CN2CCN(c3nc4ccccc4o3)CC2CCO)cc1C (centres undefined)	35.5 µM (active)	–	–
COc1ccc(C(=O)Nc2cccc(-c3nnc4n3CCCC4)c2)cc1	–	–	inactive
C=CCn1cc2c3c(cccc31)[C@H](CC(C)C)N[C@H](C(=O)NCC1CC1)C2	79.4 µM (active)	–	–
Cc1ccc(C)c2c(=O)cc(CN3CCN(CCn4cncn4)CC3)[nH]c12	–	-24%	–
COCCNC(=O)CN1C(=O)NC2(CCC(C(C)(C)C)CC2)C1=O (centres undefined)	–	-19.9%	–
CN(C)C[C@@H]1CN(c2ncccn2)C[C@H]1NC(=O)c1cc(Cl)ccc1F	–	–	inactive
O=C(c1ccc(Cl)cc1)N1CCN(CCn2nc3n(c2=O)CCCC3)CC1	–	-9.57%	–
COc1ccccc1-c1[nH]nc2ncc(C(=O)N3CCN(Cc4ccccc4)CC3)nc12	100 µM (active)	–	–
CN(Cc1ccccc1)C(=O)C[C@@H]1CCNC[C@@H]1Cc1cc(-c2ccc(C(C)(C)C)cc2)on1	14.1 µM (active)	–	–
CCCN1CCN(C(=O)C2CCCN(c3cnn(Cc4ccccc4)c(=O)c3)C2)CC1 (centres undefined)	–	4.03%	–
O=C1CCN(C(=O)C2COc3ccccc3O2)CCOCCN1 (centres undefined)	–	-13.6%	–
O=C(NC1CCCN(c2ccc3nnc(C4CC4)n3n2)C1)c1ccccn1 (centres undefined)	–	1.46%	–
O=C1Nc2ccccc2CC12CCN(CC1CCCCC1)CC2	–	–	inactive
O=C(Cn1c(=O)oc2ccccc21)NC1CCc2nn(CC3CC3)c(=O)n2CC1 (centres undefined)	–	-3.93%	–
O=C(NC1CCCN(c2nc3ncccc3o2)C1)c1ccc(F)cc1 (centres undefined)	–	-15.2% [at 172 µM]	–
Cc1ccccc1S(=O)(=O)N1CCCC(CCC(=O)NCC2CCCCC2)C1 (centres undefined)	39.8 µM (active)	–	–
CN(C)C(=O)C1=NOC2CN(C(=O)c3ccn(C)n3)CC12 (centres undefined)	–	–	inactive [at 172 µM]
CN1CCC(C(=O)N2CC(F)(F)C[C@H]2c2nc(C3CC3)no2)CC1	–	1.09%	–
